PubChem BioAssay AID1159580 (chemical genetic matrix, 2015)
The whole screen tested about 5,500 compounds, of which about 2,000 (36%) were called active. Another 18% or so got no clear call; they are omitted. Cut-off read from the data, not from the text of the source: active = normalized growth mostly below about 0.91 (no sharp cut-off); inconclusive = no clear call, values can overlap the other calls; inactive = mostly above about 0.92. The list shows a part of the results.

Assay: chemical genetic growth profiling, strain panel (AID 1159580);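 note: tested at 20 µM; growth read once vehicle control cultures reached saturation at 30 °C; 1 = growth at the plate median or of vehicle wells; lower values mean less growth of the strain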
Conditions: S. cerevisiae deletion strains, growth OD

Measured: normalized growth

C=Cc1c2[nH]c(c1C)Cc1[nH]c(c(C)c1C=C)C=C1N=C(C=c3[nH]c(c(C)c3CCC(=O)O)=C2)C(CCC(=O)O)=C1C
inactive: locus YAL013W, strain DEP1, stronger effect = lower value 0.99 | locus YAL040C, strain CLN3, stronger effect = lower value 0.989 | locus YCL061C, strain MRC1 (second series), stronger effect = lower value 1.01 | locus YDR363W, strain ESC2, stronger effect = lower value 1.05 | locus YER002W, strain NOP16, stronger effect = lower value 0.987 | locus YGR078C, strain PAC10, stronger effect = lower value 1.01 | locus YJR075W, strain HOC1, stronger effect = lower value 1.01 | locus YMR307W, strain GAS1, stronger effect = lower value 1.01 | locus YNL153C, strain GIM3, stronger effect = lower value 0.799 | locus YNL175C, strain NOP13, stronger effect = lower value 0.993 | locus YNL197C, strain WHI3, stronger effect = lower value 0.972 | locus YNL224C, strain SQS1, stronger effect = lower value 1.01 | locus YOR083W, strain WHI5 (second series), stronger effect = lower value 1.01
